In PubChem BioAssay (NCI):
Values joined by “and” are separate entries in the source; they are usually repeats but may differ in a detail not shown here. Identical values can stand only once. About 83,000 compounds went through this panel and 20% of them were active in at least one assay; those are over-represented in the sample as a whole.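 Plates (96-well) were seeded with cells, treated with compound at one concentration, and incubated for 48 hours before percent growth was determined.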 Active and inactive are the calls of the source. Rule for the calls: active = growth percent below 10; inactive = the rest.

Tested on: HL-60(TB) leukemia
Assay: NCI-60 one-dose screen, 48 h (100 = growth as untreated, 0 = no growth, -100 = all killed)
Details: 10 µM unless noted

Row | Structure (SMILES) | growth
1 | C/C(=N\N=C(/C)c1cccc([N+](=O)[O-])c1)c1cccc([N+](=O)[O-])c1 | 125% (inactive)
2 | O=C1/C(=C/c2ccc(O)cc2O)N=C2SCCCN12 | 100% (inactive)
3 | O=[N+]([O-])C1C(c2ccccc2)C12c1ccccc1-c1ccccc12 (stereo not given) | -30.6% (active)
4 | CC(C)(C)NC(C1=CC(C)(C)c2ccccc2C1=O)c1ccccc1 (stereo not given) | -45.2% (active)
5 | Brc1ccc(-n2cc(-c3nn[nH]n3)c(-c3cccs3)n2)cc1 | 104% (inactive)
6 | CCOc1ccccc1/C=N/N1CCCCCC1 | 99.1% (inactive)
7 | O=C1Nc2c(c(=O)n(-c3ccccc3)c3ccccc23)C(c2ccc(Cl)cc2)N1 (stereo not given) | 108% (inactive)
8 | Oc1ccc(Cc2ccccc2Cl)c(O)c1 | 97.4% (inactive)
9 | CN1CCN(Cc2ccc(NC(=O)c3cnc(F)c(C#Cc4cnc(N)c5ncccc45)c3)cc2C(F)(F)F)CC1 | -9.84% (active)
10 | O=C1C(Cl)=C(Nc2ccc3cn[nH]c3c2)C(=O)c2ccccc21 | -69.2% (active)
11 | CC1=CC(O)C2CC1C2(C)C (stereo not given) | 100% (inactive) and 73.7% (inactive)
12 | Cn1nccc1Nc1nccc(-c2ccn([C@H](CO)c3ccc(Cl)c(F)c3)c(=O)c2)n1 | 57.1% (inactive)
13 | Oc1c(CN2CCCCC2)ccc2cccnc12 | 58.3% (inactive) and 18.2% (inactive)
14 | COc1cc(-c2cc3ncccc3c3[nH]c(=O)c4cccnc4c23)cc(OC)c1OC | -7.16% (active)
15 | COc1ccc(N)c2c1C(=O)c1ccccc1C2=O | 45.8% (inactive)
16 | c1ccc2c(N3CCCCC3)ncnc2c1 | 51.5% (inactive)
17 | N#Cc1cccc(-c2c(-c3ccc4ccccc4c3)oc3ccccc3c2=O)c1 | 6.17% (active)
18 | COc1ccccc1C1OC2=Nc3cc(C)c(C)cc3NC2C1=O (stereo not given) | 102% (inactive)
19 | COc1cc(CN2CCC(N3CCCC3=O)c3ccccc32)cc(OC)c1OC (stereo not given) | 56.4% (inactive)
20 | COc1cc(-c2cc(-c3cc4c([nH]c5ccccc54)c(-c4cc(OC)c(OC)c(OC)c4)n3)cc(-c3ccccc3)n2)cc(OC)c1OC | 30.9% (inactive)

Row | Structure (SMILES) | growth
21 | CNC(=O)c1cc(Oc2ccc3nc(NC(C)=O)sc3c2)ccn1 | 98.9% (inactive)
22 | Cc1ccc(S(=O)(=O)Nc2cccc(Cn3c(=O)[nH]c4ccc(Oc5ncccn5)cc4c3=O)c2)cc1 | 65.3% (inactive)
23 | O=S(=O)(Nc1ccc(Cl)c(C(F)(F)F)c1)c1ccc(-c2cnc(C3CC3)o2)cc1 | -38.6% (active)
24 | CCNc1nc(-c2ccc(Cl)c(OC)c2)c(-c2ccnc(NCCCNS(=O)(=O)c3ccc(Cl)cc3)n2)s1 | 34.9% (inactive)
25 | Cc1ccc(NC(=O)Nc2ccc(-c3cccnc3)cc2N2CCC(CO)CC2)cc1 | 13.9% (inactive)
26 | CCOC(=O)c1cn2c3c(cc(F)cc3c1=O)C(CC)c1ccccc1C2 (stereo not given) | 94.9% (inactive)
27 | CNc1cc2nc3cc(NC)c(C)cc3cc2cc1C | 18.9% (inactive)
28 | O=C(Cc1ccc(/C=C/C(=O)c2ncc[nH]2)cc1)Nc1ccccc1 | 7.76% (active)
29 | CCN(CC)CC(=O)Nc1c(C)cc(C(=O)NN)cc1C | 65.2% (inactive)
30 | COc1ccc(-c2nc(NN)c3c(C)nn(-c4ccc(F)cc4)c3n2)cc1 | 0.613% (active)
31 | COc1ccc(-c2nc3cc(C(=O)NCc4ccccc4)ccc3n2C2CCCCC2)cc1 | 71.1% (inactive)
32 | C#CCn1cnc2c(Nc3cccc(NC(=O)C=C)c3)ncnc21 | 99.6% (inactive)
33 | O=C(Nc1cccc(C(F)(F)F)c1)Nc1cccc(C(F)(F)F)c1 | -27.8% (active)
34 | COC1=C(Br)C(=O)C(OC)=C(Br)C1=O | 8.67% (active)
35 | COc1cc(OC)c2sc(-c3ccc(-n4cncc4-c4ccc(OC)c(OC)c4)cc3)nc2c1 | 58.5% (inactive)
36 | CC[C@]12C=CCN3CC[C@@]4(c5ccc(OC)cc5N(C)[C@H]4[C@@](O)(C(=O)OC)[C@@H]1OC(=O)CCC(=O)N[C@H](Cc1c[nH]c4ccccc14)C(=O)OC)[C@@H]32 | -25% [100 µM] (active)
37 | CC(=O)CC(c1ccc([N+](=O)[O-])cc1)c1c(O)c2ccccc2oc1=O (stereo not given) | 97% (inactive)
38 | O=C1Nc2ccccc2/C1=C\c1nc(-c2ccccc2F)n2ccccc12 | 73.4% (inactive)
39 | O=C1/C(=C2/C=Nc3ccccc32)N(O)c2ccccc21 | 8.87% (active)
40 | c1ccc(OCC[P+](c2ccccc2)(c2ccccc2)c2ccccc2)cc1 | -19.4% (active)
